Compounds with a hit are over-represented: about 11% of the library has one in this group of screens.
BAZ2B inh: blocks human BAZ2B | AlphaScreen BAZ2B-H3K14Ac peptide displacement | actives 4.4% (n = 360,000) | Q9UIF8 | AID 504333 | Potency, µM (highest dose often 114 µM), without a hit: at the highest dose activity change, negative = inhibition, usual class: inhibitors; also: % is scaled to controls: 0 for no effect and ±100 for the full control effect; nearly all actives have a fitted effect of over 60% in size
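BAZ2B 50 nM plus b-H3(5-23)K14Ac 50 nM, PBS pH 7.4/0.01% Tween-20, 30 min RT; compound added (max 110 uM), 30 min RT; streptavidin donor/Ni-chelate acceptor beads 10 ug/mL final, 20 min dark; AlphaScreen read.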
G9a block: inhibitors of human histone lysine methyltransferase G9a; Q96KQ7; G9a H3K9 monomethylation, AlphaScreen, 2 h; Potency, µM (doses to about 102 µM), inactives show top-dose activity, negative = inhibition, actives largely listed as inhibitors; actives 8.8% (n = 350,000); also: % is scaled to controls: 0 for no effect and ±100 for the full control effect; nearly all actives have a fitted effect of over 75% in size
Target sequence (Q96KQ7 913-1193 limits assumed): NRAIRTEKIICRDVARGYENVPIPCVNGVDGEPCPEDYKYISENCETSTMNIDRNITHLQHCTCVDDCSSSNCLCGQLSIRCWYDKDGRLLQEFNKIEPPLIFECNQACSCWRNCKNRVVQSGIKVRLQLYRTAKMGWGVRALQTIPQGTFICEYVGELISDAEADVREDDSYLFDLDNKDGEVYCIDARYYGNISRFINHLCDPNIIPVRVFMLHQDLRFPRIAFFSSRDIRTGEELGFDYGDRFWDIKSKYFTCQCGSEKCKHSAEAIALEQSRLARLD
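Step 1: enzyme (final 20 nM) with compound, 15 min RT. Step 2: substrate peptide 500 nM and SAM 20 uM, 2 h RT. Step 3: anti-H3K9me1 antibody and AlphaScreen beads, 10 min, then plate read.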
L3MBTL1 block: L3MBTL1 (human) inhibition; Q9Y468; AlphaScreen L3MBTL1–H3K9me1 peptide binding; Potency, µM (series often up to 57.1 µM), for inactives: top-dose activity, negative = inhibition, hits mostly inhibitors; actives 0.66% (n = 230,000); also: % is scaled to controls: 0 for no effect and ±100 for the full control effect; nearly all actives have a fitted effect of over 60% in size
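AlphaScreen assay: L3MBTL1 (50 nM final) was preincubated 30 min at room temperature with biotinylated H3(1-15)K9me1 peptide (75 nM final), then 30 min with library compounds; streptavidin donor and nickel chelate acceptor beads (10 ug/mL final) added, 30 min dark.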
HP1b chromo inh: blocks HP1-beta chromodomain binding to methylated histone tails | Potency, µM (highest dose often 114 µM), without a hit: top-dose activity change, negative = inhibition, usual class: inhibitors | AID 540317 | actives 0.56% (n = 390,000) | AlphaScreen HP1-beta / biotin-H3K9me3 peptide binding; also: nearly all actives have a fitted effect of over 70% in size
Target sequence (P83916 whole entry, looked up): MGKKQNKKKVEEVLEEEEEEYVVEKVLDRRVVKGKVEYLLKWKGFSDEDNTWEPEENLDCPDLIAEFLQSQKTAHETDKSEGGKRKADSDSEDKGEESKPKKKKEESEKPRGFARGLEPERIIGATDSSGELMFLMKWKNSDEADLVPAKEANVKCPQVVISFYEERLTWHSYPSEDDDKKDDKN
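AlphaScreen: HP1-beta (50 nM) preformed 30 min with biotin-H3(1-18)K9me3 peptide (50 nM) in PBS pH 7.4, 0.01% Tween-20. Compound added for 30 min at RT, then streptavidin donor/nickel chelate acceptor beads (10 ug/mL) for 30 min.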
JMJD2A Tudor: JMJD2A Tudor domain (human) inhibition; Potency, µM (titrated, usually from 114 µM), without a hit: top-dose activity change, negative = inhibition, usual class: inhibitors; AlphaScreen JMJD2A-Tudor / H3K4me3 peptide binding; actives 4.4% (n = 390,000); AID 504339; O75164; also: % is scaled to controls: 0 for no effect and ±100 for the full control effect; nearly all actives have a fitted effect of over 50% in size
Active calls of the source: *; [ ] = dose if it differs, or a comment. Calls follow the shape of the dose curve; as a rule, active = well fitted inhibition curve with a large enough effect; inconclusive = small, poorly fitted or top-dose-only effect; inactive = no such curve, though single readings can be large or run the other way. Potency is read from the fitted curve at half-maximal effect.

For c1ccc(Nc2nc(NCc3ccco3)c3ccccc3n2)cc1 the results were BAZ2B inh inconclusive, G9a block 50.1µM*, L3MBTL1 block -19.2%, HP1b chromo inh inconclusive and JMJD2A Tudor 50.1µM*.
For CCOC(=O)c1ccc2c(c1)N(CC(=O)Nc1ccc(CC)cc1)C(=O)c1ccccc1S2 the results were BAZ2B inh 5.4%, G9a block 5.5%[59 µM], HP1b chromo inh 26.7%[57 µM] and JMJD2A Tudor 1.6%.
Screening C#CCOCCOCCOCCNc1nc(N2CCN(C(=O)[C@H](CC(N)=O)n3cc(C(N)[C@@H](C)CC)nn3)CC2)nc(N2CCN(C(=O)[C@H](CCCCN)n3cc([C@@H](N)CC(N)=O)nn3)CC2)n1 (stereo not given in full) returned L3MBTL1 block -5.6%, HP1b chromo inh 22.7% and JMJD2A Tudor 79.4µM*.
CC1CCN(CCCOc2ccc(Br)cc2Cl)CC1 was read as BAZ2B inh 56.2µM*, G9a block 15.8µM*, L3MBTL1 block -21.3%, HP1b chromo inh inconclusive and JMJD2A Tudor 3.98µM*.
COc1ccc(-c2cc(=O)c3cc(OC)ccc3[nH]2)cc1 was read as BAZ2B inh -2.1%, G9a block 79.4µM*, L3MBTL1 block 6.5%, HP1b chromo inh 28.4% and JMJD2A Tudor -7.1%.
For COc1cc(NC(=S)N2CCC(C(N)=O)CC2)cc(OC)c1 the results were BAZ2B inh 9.7%, G9a block -6.4%[59 µM], L3MBTL1 block 2.7%, HP1b chromo inh 22.6% and JMJD2A Tudor -2.1%.
Screening O=C1N=C(N2CCOCC2)S/C1=C1\C(=O)N(Cc2ccccc2)c2ccc(Br)cc21 returned G9a block inconclusive and L3MBTL1 block 0.5%.
CCS(=O)(=O)N1CCc2cc(C(=O)NCc3ccccc3OC)ccc21 was read as BAZ2B inh inconclusive, G9a block inconclusive, HP1b chromo inh 9.7% and JMJD2A Tudor inconclusive.
O=c1c(-c2cc(F)cc(F)c2)nc2cnc(N3CCOCC3)nc2n1C1CC1 was read as G9a block -5.8%[12.7 µM].
For CCN1CCN(CC2CC3C=CC2C3)CC1 (stereo not given) the results were BAZ2B inh 50.1µM*, G9a block inconclusive, L3MBTL1 block -5.5%, HP1b chromo inh inconclusive and JMJD2A Tudor 1.26µM*.
Screening Cc1nc(Nc2cnc(/C=C/c3cc(C(=O)Nc4cccc(C(F)(F)F)c4)ccc3C)cn2)cc(N2CCNCC2)n1 returned BAZ2B inh -38.0%, G9a block 31.6µM*, L3MBTL1 block -3.4%, HP1b chromo inh inconclusive and JMJD2A Tudor inconclusive.
CCOc1ccc(N=C(NN)c2ccc3ccccc3n2)cc1 was read as BAZ2B inh 39.8µM*, G9a block 12.6µM*, L3MBTL1 block -22.6%, HP1b chromo inh -1.2%[57 µM] and JMJD2A Tudor 50.1µM*.
Screening O=[N+]([O-])c1ccccc1/C=N/Nc1nc(N2CCCC2)nc(N2CCCC2)n1 returned BAZ2B inh -38.1%, G9a block -26.2%, L3MBTL1 block 3.9%, HP1b chromo inh 6.6% and JMJD2A Tudor -33.3%.
CCCCNc1c([N+](=O)[O-])cc(C)cc1[N+](=O)[O-] was read as BAZ2B inh 31.6µM*, G9a block 39.8µM*, L3MBTL1 block inconclusive, HP1b chromo inh 15.8µM* and JMJD2A Tudor 17.8µM*.
Screening Brc1ccc(-c2cn3nc4c(nc3n2)CCCC4)cc1 returned BAZ2B inh 9.9%, G9a block inconclusive, HP1b chromo inh 70.3% and JMJD2A Tudor -6.8%[11.4 µM].
For COc1ccccc1C(=O)O/N=C1/CCCc2c1ccc(OC)c2[N+](=O)[O-] the results were BAZ2B inh -0.4%, G9a block 50.1µM*, L3MBTL1 block -2.5%, HP1b chromo inh 9.8% and JMJD2A Tudor -27.0%.
CCn1c(CNC(=O)c2ccc(OC)cc2)nnc1SCC(=O)Nc1ccc(C)cc1 was read as BAZ2B inh -5.2%, G9a block 3.6%[59 µM], HP1b chromo inh 20.3% and JMJD2A Tudor -16.8%.
`Fc1ccc(Nc2ncnc3c2nc2n3CCCCC2)c(F)c1` gave BAZ2B inh -2.1%, G9a block 0.6%[59 µM], HP1b chromo inh 11.2% and JMJD2A Tudor -10.2%.
Screening O=C(Cc1ccsc1)Nc1ccccc1F returned BAZ2B inh -19.8%, G9a block 8.9%, HP1b chromo inh -12.6%[57 µM] and JMJD2A Tudor inconclusive.
For O=C(Nc1ccccc1OC(F)F)c1ccc(S(=O)(=O)N2CCOCC2)cc1 the results were BAZ2B inh 7.7%, HP1b chromo inh 17.7% and JMJD2A Tudor -10.9%.
Screening C/C(=N\NC(N)=S)c1ccc2c(c1)OCCO2 returned BAZ2B inh -3.3%, L3MBTL1 block -0.7%, HP1b chromo inh 9.2% and JMJD2A Tudor -15.2%.
Screening Cc1ccc(-c2nc3sc(CCNC(=O)c4ccc(F)c(F)c4)c(C)n3n2)cc1 returned BAZ2B inh -0.1%, G9a block 2.0%[59 µM], HP1b chromo inh 8.3% and JMJD2A Tudor -8.1%.
`Cc1csc2nc3cc(C(N)=O)ccc3c(=O)n12` gave BAZ2B inh 4.9%, G9a block -0.7%[12.7 µM], HP1b chromo inh 28.6% and JMJD2A Tudor 0.0%.
Screening O=C(c1ccc(NC(=S)NCc2ccco2)cc1)N1CCCCC1 returned BAZ2B inh -26.4%, G9a block 50.1µM*, L3MBTL1 block 2.6%, HP1b chromo inh -4.5% and JMJD2A Tudor -25.1%.
`O=C(c1ccc(NS(=O)(=O)c2cccc([N+](=O)[O-])c2)cc1)N1CCCCCC1` gave BAZ2B inh 6.4%, G9a block -23.9%, L3MBTL1 block 4.6%, HP1b chromo inh 16.3% and JMJD2A Tudor -10.9%.
For COc1cccc(N(C(=O)c2snc(C(N)=O)c2N)C(C(=O)NCC2CCCO2)c2cccs2)c1 (stereo not given) the results were BAZ2B inh -3.0%, G9a block 35.5µM*, HP1b chromo inh -13.1% and JMJD2A Tudor -26.4%.
Screening S=P(c1ccc(N2CCOCC2)cc1N1CCOCC1)(N1CCOCC1)N1CCOCC1 returned BAZ2B inh -29.9%, G9a block 10µM*, L3MBTL1 block 3.6%, HP1b chromo inh inconclusive and JMJD2A Tudor -32.0%.
`Oc1cc2c(cc1O)[C@H]1c3ccc(O)c(O)c3OC[C@@]1(O)C2` gave BAZ2B inh 35.5µM*, G9a block -147.0%[12.7 µM], L3MBTL1 block 35.5µM*, HP1b chromo inh inconclusive and JMJD2A Tudor 1.26µM*.
COc1ccc(N=C2S/C(=C\c3ccc(OC(C)C(=O)O)c(OC)c3)C(=O)N2CCc2c[nH]c3ccccc23)cc1 (stereo not given) was read as BAZ2B inh 22.4µM*, G9a block 35.5µM*, L3MBTL1 block -13.4%, HP1b chromo inh inconclusive and JMJD2A Tudor 39.8µM*.
Cc1[nH]n(-c2ccccc2)c(=O)c1N=Nc1c(Cl)cccc1Cl was read as BAZ2B inh inconclusive, G9a block 22.4µM*, L3MBTL1 block -1.1%, HP1b chromo inh 19.4% and JMJD2A Tudor -21.8%.

Source: PubChem BioAssay
